Source: PubChem BioAssay (NCATS)
Results filed as inconclusive are left out. Calls of active or inactive are those of the source. The call rests on the fitted dose curve; in most records, active means well fitted inhibition curve with a large enough effect; inconclusive means small, poorly fitted or top-dose-only effect; inactive means flat fitted curve, though single readings scatter. Where a SMILES comes first, the peptide text is derived from it. The star is where a group is joined. AFC = O=c1cc(C(F)(F)F)c2ccc(N*)cc2o1

Assays:
CRL-7250 = normal cell line; test: Cytotoxic Profiling of Annotated Libraries Using Quantitative High-Throughput Screening (AID 1296008); conditions: Five cell lines viability, CellTiter-Glo ATP luminescence, 48-72 h; max response: active compounds read low; on max response: on the % scale 0 is the no-effect control and ±100 the full control effect
Procedure, shortened: (§1)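 Cytotoxicity was measured as CellTiter-Glo ATP luminescence, read after 10 min at room temperature. Compound treatment of the cells lasted 48 or 72 hr at 37 degrees Celsius in a qHTS format.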

HEK293 = test: as above; conditions: Five cell lines viability, CellTiter-Glo ATP luminescence, 48-72 h; max response: active compounds read low
Procedure, shortened: as §1

HaCat = test: as above; conditions: Five cell lines viability, CellTiter-Glo ATP luminescence, 48-72 h; max response: active compounds read low
Procedure, shortened: as §1

KB-3-1 = test: as above; conditions: Five cell lines viability, CellTiter-Glo ATP luminescence, 48-72 h; max response: active compounds read low
Procedure, shortened: as §1

NIH3T3 = test: as above; conditions: Five cell lines viability, CellTiter-Glo ATP luminescence, 48-72 h; max response: active compounds read low
Procedure, shortened: as §1

HEK293T = test: qHTS assay to identify novel small-molecules to repurpose for Merkel cell carcinoma treatment (AID 1296009); conditions: MCC and control cell lines, CellTiter-Glo viability, 72 h; series mostly up to 44.8 µM
Procedure, shortened: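 Cell viability measured by CellTiter-Glo following 72 hr compound treatment at 37 degree celsius, with NPC and MIPE libraries tested in 8- and 11-point concentration series.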
Further: nearly all actives have a fitted effect of over 60% in size.

CCOc1c2c(c(OCC)c3ccccc13)C(=O)N(c1ccc(CC(=O)NS(=O)(=O)c3ccccc3)cc1)C2
inactive: max response (CRL-7250) -1.51% | outcome (HEK293) | max response (HaCat) -7.44% | max response (KB-3-1) 1.17% | max response (NIH3T3) 3.33% | Potency (HEK293T)

c1nc(NC2CCCCCC2)c2cc(CNC[C@H]3CCCO3)sc2n1
inactive: outcome (CRL-7250) | outcome (HEK293) | max response (HaCat) -3.62% | max response (KB-3-1) -9.77% | max response (NIH3T3) 3.78% | Potency (HEK293T)

C/C(=C\CCC(C(=O)O)C1CCC2(C)C3=C(CCC12C)C1(C)CCC(=O)C(C)(C)C1CC3)C(=O)O (configuration not stated)
inactive: max response (CRL-7250) -10.7% | outcome (HEK293) | max response (HaCat) 0.998% | outcome (KB-3-1) | outcome (NIH3T3) | Potency (HEK293T)

CC1(C)CCC(C)(C)c2cc3c(cc21)Sc1ccccc1N=C3c1ccc(C(=O)O)cc1
inactive: outcome (CRL-7250) | outcome (HEK293) | max response (HaCat) -6.28% | max response (KB-3-1) -15.5% | max response (NIH3T3) 3.93% | Potency (HEK293T)

C/C=C(/C)C(=O)O[C@H]1C=C(C)C[C@H](OC(=O)c2ccc(O)cc2)C2[C@](O)(C(C)C)CC[C@@]21C (some centres not stated)
inactive: max response (CRL-7250) -4.39% | outcome (HEK293) | max response (HaCat) -13.2% | outcome (KB-3-1) | max response (NIH3T3) -3.12% | Potency (HEK293T)

C[C@@H]1O[C@@H](O[C@H]2[C@H](O[C@H]3CC[C@@]4(C)C(CC[C@]5(C)C4CC=C4[C@@H]6CC(C)(C)CC[C@]6(C(=O)O)CC[C@]45C)[C@]3(C)CO)OC[C@H](O)[C@@H]2O)[C@H](O)[C@H](O[C@@H]2OC[C@@H](O)[C@H](O)[C@H]2O)[C@H]1O (some centres not stated)
inactive: max response (CRL-7250) 0.8% | outcome (HEK293) | max response (HaCat) 3.75% | outcome (KB-3-1) | max response (NIH3T3) -3.35% | outcome (HEK293T) inactive [at 9.27 µM]

NC(=O)[C@H]1CCCCc2c1[nH]c1ccc(Cl)cc21
inactive: outcome (CRL-7250) | outcome (HEK293) | max response (HaCat) -14.2% | max response (KB-3-1) 7.59% | max response (NIH3T3) 4.7% | Potency (HEK293T)

COc1cc(/C=C/C(=O)O[C@H]2[C@H](O)[C@@H](CO)O[C@@]2(CO)O[C@H]2O[C@H](COC(=O)c3ccc(O)cc3)[C@@H](O)[C@H](O)[C@H]2O)cc(OC)c1OC
inactive: outcome (CRL-7250) | outcome (HEK293) | max response (HaCat) 4.76% | max response (KB-3-1) 3.54% | outcome (NIH3T3) | Potency (HEK293T)

C=C/C=C/[C@@H]1OC[C@H](/C=C/C=C/C)[C@H]1O
inactive: max response (CRL-7250) -3.1% | outcome (HEK293) | max response (HaCat) -9.46% | outcome (KB-3-1) | max response (NIH3T3) -1.27% | Potency (HEK293T)

C=CC1(C)CC(O)C2(CCC3C(C)(C(=O)O)CCCC3(C)C2=O)C1 (configuration not stated)
inactive: max response (CRL-7250) -1.04% | outcome (HEK293) | max response (HaCat) -1.18% | outcome (KB-3-1) | max response (NIH3T3) 1.85% | Potency (HEK293T)

C=Cc1cc(O)cc2nc(-c3ccc(O)c(F)c3)oc12
inactive: max response (CRL-7250) -4.59% | outcome (HEK293) | max response (HaCat) -8.75% | outcome (KB-3-1) | outcome (NIH3T3) | Potency (HEK293T)

CC(/C=C/C1(O)C(C)(C)CC(O)CC1(C)O)OC1OC(CO)C(O)C(O)C1O (configuration not stated)
inactive: outcome (CRL-7250) | outcome (HEK293) | max response (HaCat) -8.69% | outcome (KB-3-1) | outcome (NIH3T3) | Potency (HEK293T)

C=CC1(C)CC2=CCC3C(C)(C(=O)O)CCCC3(C)C2CC1OC(C)=O (configuration not stated)
inactive: outcome (CRL-7250) | outcome (HEK293) | max response (HaCat) -6.85% | max response (KB-3-1) 0.0592% | outcome (NIH3T3) | Potency (HEK293T)

CC1(C)CC[C@]2(C(=O)O)CC[C@]3(C)C(=CCC4[C@@]5(C)C[C@@H](O)[C@H](O)C(C)(C)C5CC[C@]43C)[C@@H]2[C@@H]1O (some centres not stated)
inactive: max response (CRL-7250) -1.48% | outcome (HEK293) | max response (HaCat) -22.1% | max response (KB-3-1) 0.492% | max response (NIH3T3) -12.3% | Potency (HEK293T)

CC(=O)N[C@@H](CC(C)C)C(=O)N[C@@H](CCC(=O)O)C(=O)N[C@@H](CCC(=O)O)C(=O)N[C@@H](CC(=O)O)C(=O)Nc1ccc2c(C(F)(F)F)cc(=O)oc2c1 (Ac-LEED-{AFC})
inactive: max response (CRL-7250) -4.37% | outcome (HEK293) | max response (HaCat) -31% | max response (KB-3-1) 0.179% | max response (NIH3T3) 1.1% | Potency (HEK293T)

CC1CCC(=O)CC(O)C(O)CC(=O)O1 (configuration not stated)
inactive: max response (CRL-7250) -5.97% | outcome (HEK293) | max response (HaCat) 4.62% | max response (KB-3-1) 5.19% | outcome (NIH3T3) | Potency (HEK293T)

C=CC(C)(C)C1(CC2NC(=O)C3CCCN3C2=O)C(=O)Nc2cc3c(cc21)C=CC(C)(C)O3 (configuration not stated)
inactive: max response (CRL-7250) -5.49% | outcome (HEK293) | max response (HaCat) -0.592% | max response (KB-3-1) 2.09% | outcome (NIH3T3) | Potency (HEK293T)

CC1OC(OC2C(CO)OC(OCC3OC(OC(=O)C45CCC(C)(C)CC4C4=CCC6C7(C)CCC(OC8OC(C(=O)O)C(O)C(OC9OC(CO)C(O)C(O)C9O)C8O)C(C)(C)C7CCC6(C)C4(C)CC5)C(O)C(O)C3O)C(O)C2O)C(O)C(O)C1O (configuration not stated)
inactive: outcome (CRL-7250) | outcome (HEK293) | max response (HaCat) -1.82% | outcome (KB-3-1) | max response (NIH3T3) 3.49% | outcome (HEK293T) inactive [at 9.27 µM]

C[C@@H]1CCC2C(C)(C)[C@H](O)CC[C@]2(C)[C@@]12Cc1c(O)cc3c(c1O2)CN(CCO)C3=O (some centres not stated)
inactive: max response (CRL-7250) -2.75% | outcome (HEK293) | max response (HaCat) 4.59% | max response (KB-3-1) 3.58% | max response (NIH3T3) 1.6% | Potency (HEK293T)

CC[C@H](C)/C=C(C)/C=C/C(=O)Cc1cc(O)c(C)c(O)c1C=O
inactive: max response (CRL-7250) -3.98% | outcome (HEK293) | max response (HaCat) 4.71% | max response (KB-3-1) 7.23% | max response (NIH3T3) 3.96% | Potency (HEK293T)

C=C1[C@@H]2[C@H]3OC(=O)C(=C)[C@@H]3CC[C@@](C)(O)[C@@H]2C[C@@H]1O[C@@H]1O[C@H](CO)[C@@H](O)[C@H](O)[C@H]1O
inactive: max response (CRL-7250) -4.93% | outcome (HEK293) | max response (HaCat) -10.8% | max response (KB-3-1) 1.42% | max response (NIH3T3) -3.98% | Potency (HEK293T)

CC1=CCC2C(C)(CO)CCCC2(C)C1CC12OC1C(O)C(CO)=CC2O (configuration not stated)
inactive: max response (CRL-7250) 4.27% | outcome (HEK293) | max response (HaCat) -8.88% | outcome (KB-3-1) | outcome (NIH3T3) | Potency (HEK293T)

CC(C)(C)NCc1cc(Nc2ccnc3cc(Cl)ccc23)c2c(c1O)CCCC2
inactive: max response (CRL-7250) 1.77% | outcome (HEK293) | max response (HaCat) -6.14% | max response (KB-3-1) 7.98% | outcome (NIH3T3) | outcome (HEK293T) inactive [at 0.588 µM]

COC(=O)[C@@]1(C)CC[C@]2(C(=O)O[C@@H]3O[C@H](CO)[C@@H](O)[C@H](O)[C@H]3O)CC[C@]3(C)C(=CCC4[C@@]5(C)CC[C@H](O[C@@H]6O[C@H](C(=O)O)[C@@H](O)[C@H](O)[C@H]6O)C(C)(C)C5CC[C@]43C)[C@@H]2C1 (some centres not stated)
inactive: max response (CRL-7250) -18.2% | outcome (HEK293) | max response (HaCat) -2.02% | max response (KB-3-1) -0.321% | max response (NIH3T3) 2.66% | outcome (HEK293T) inactive [at 9.27 µM]

CC[C@H](/C=C/[C@@H](C)[C@H]1CC[C@H]2[C@@H]3CC=C4C[C@@H](O)CC[C@]4(C)[C@H]3CC[C@]12C)C(C)C
inactive: max response (CRL-7250) -4.85% | outcome (HEK293) | max response (HaCat) 0.322% | outcome (KB-3-1) | outcome (NIH3T3) | outcome (HEK293T) inactive [at 4.96 µM]

CC1CCC2(C(=O)OC3OC(COC4OC(CO)C(O)C(O)C4O)C(O)C(O)C3O)CCC3(C)C(=CCC4C5(C)CCC(O)C(C)(C(=O)O)C5CCC43C)C2C1(C)O (configuration not stated)
inactive: outcome (CRL-7250) | outcome (HEK293) | max response (HaCat) -9.13% | max response (KB-3-1) 0.532% | outcome (NIH3T3) | outcome (HEK293T) inactive [at 9.27 µM]

CC(=O)c1c(C)cc(O[C@@H]2O[C@H](CO)[C@@H](O)[C@H](O)[C@H]2O)cc1O
inactive: outcome (CRL-7250) | outcome (HEK293) | max response (HaCat) 3.2% | max response (KB-3-1) -6.9% | max response (NIH3T3) 0.376% | Potency (HEK293T)

CC1(C)O[C@]23C[C@H]1C[C@H](OC(=O)c1ccoc1)[C@]2(C)[C@@H](OC(=O)c1ccoc1)CCC3(C)O (some centres not stated)
inactive: max response (CRL-7250) 0.391% | outcome (HEK293) | max response (HaCat) 2.39% | max response (KB-3-1) 7.96% | max response (NIH3T3) -0.102% | Potency (HEK293T)

CC1=CC(=O)OC(C)(CC(C)(O)C(=O)O)C1 (configuration not stated)
inactive: max response (CRL-7250) -4.45% | outcome (HEK293) | max response (HaCat) -5.61% | max response (KB-3-1) 6.61% | max response (NIH3T3) 0.862% | Potency (HEK293T)

CO[C@@H]1CC[C@H](OC[C@]2(COC(=O)c3ccc(C)[nH]3)[C@H](OC(C)=O)CC[C@@]3(C)[C@@H]4CC=C(C)[C@@H](C5=C(O)C(=O)OC5O)[C@]4(C)CC[C@@H]32)O[C@H]1C (some centres not stated)
inactive: outcome (CRL-7250) | outcome (HEK293) | max response (HaCat) -0.118% | outcome (KB-3-1) | max response (NIH3T3) -6.06% | Potency (HEK293T)

C=C1CC[C@@H]2[C@](C)(CC[C@H](O)[C@@]2(C)CCC=C(C)C)[C@@H]1Cc1c[nH]c2ccccc12
inactive: max response (CRL-7250) -8.3% | outcome (HEK293) | max response (HaCat) -2.84% | max response (KB-3-1) 1.09% | outcome (NIH3T3) | Potency (HEK293T)

C[C@@H]1O[C@@H](O[C@H]2[C@H](OC(=O)C34CCC(C)(C)CC3C3=CCC5C6(C)CC(O)C(O[C@@H]7O[C@H](CO)[C@@H](O)[C@H](O)[C@H]7O)C(C)(C(=O)O)C6CCC5(C)C3(CO)CC4)O[C@H](C)[C@H](O)[C@@H]2O)[C@H](O)[C@H](O)[C@H]1O[C@@H]1OC[C@@H](O)[C@H](O)[C@H]1O (some centres not stated)
inactive: max response (CRL-7250) -4.64% | outcome (HEK293) | max response (HaCat) 3.66% | outcome (KB-3-1) | max response (NIH3T3) 2.3% | outcome (HEK293T) inactive [at 9.27 µM]
